Measured values: the supplement of paper PMC13380429

System: Vero E6 infected with SARS-CoV-2
Assay: inhibition of SARS-CoV-2 cytopathic effect; higher = more antiviral protection, active = above 15
Details: 48 h

| Structure (SMILES) | inhibition of SARS-CoV-2 cytopathic effect (1 nM) | inhibition of SARS-CoV-2 cytopathic effect (8.33 nM) | inhibition of SARS-CoV-2 cytopathic effect (100 nM) | inhibition of SARS-CoV-2 cytopathic effect (833.33 nM) | inhibition of SARS-CoV-2 cytopathic effect (10000 nM) |
| --- | --- | --- | --- | --- | --- |
| Nc1ccccc1S(N)(=O)=O [2-aminobenzenesulfonamide] | 0.91% (inactive) | 2.45% (inactive) | 3.94% (inactive) | 3.53% (inactive) | -0.71% (inactive) |
| Cc1cccc(Nc2nc(-c3ccncc3)cs2)c1 | 0.53% (inactive) | -0.51% (inactive) | -0.62% (inactive) | 8.36% (inactive) | 48.4% (active) |
| C[C@]12CCC(=O)C=C1CC[C@@H]1[C@@H]2C(=O)C[C@]2(C)C(=O)CC[C@@H]12 [adrenosterone] | 0.47% (inactive) | -2.37% (inactive) | 0.08% (inactive) | 1.4% (inactive) | 2.11% (inactive) |
| O=c1ccc2cc3ccoc3cc2o1 [psoralen] | -1.78% (inactive) | 1.39% (inactive) | 1.55% (inactive) | 0.22% (inactive) | -0.41% (inactive) |
| OCCN(CCO)c1nc(N2CCCCC2)c2nc(N(CCO)CCO)nc(N3CCCCC3)c2n1 [dipyridamole] | -0.67% (inactive) | 1.83% (inactive) | 0.53% (inactive) | 0.2% (inactive) | 4.52% (inactive) |
| C#CCOC(=O)C1=CCCN(C)C1 [arecaidine-propargyl-ester] | -3.75% (inactive) | 0.55% (inactive) | -0.74% (inactive) | -1.69% (inactive) | 2.67% (inactive) |
| Cc1ccc(C(=O)Nc2ccc(CN3CCN(C)CC3)c(C(F)(F)F)c2)cc1C#Cc1cnc2cccnn12 [ponatinib] | 0.65% (inactive) | 1.8% (inactive) | 5.2% (inactive) | 1.27% (inactive) | -10.9% (inactive) |
| OC(CCN1CCCCC1)(c1ccccc1)c1ccccc1 [pridinol] | 3.98% (inactive) | 4.59% (inactive) | -0.32% (inactive) | -9.56% (inactive) | 0.53% (inactive) |
| CC(C)(C)[C@]1(O)CC2OC(=O)CC23C(=O)OC2OC(=O)[C@H](O)C231 (stereo not given in full) [bilobalide] | -0.27% (inactive) | 0.92% (inactive) | 0.44% (inactive) | -0.26% (inactive) | -0.37% (inactive) |
| O=C1c2ccccc2CCC1CNCCc1ccc(O)cc1 (stereo not given) | 0.05% (inactive) | -1.18% (inactive) | -2.27% (inactive) | -0.45% (inactive) | -0.46% (inactive) |
| CCOc1ccc(C(=O)OCCN(CC)CC)cc1 [parethoxycaine] | 0.82% (inactive) | -3.01% (inactive) | -2.92% (inactive) | -0.3% (inactive) | -0.09% (inactive) |
| COc1ccc(F)c(F)c1C(=O)c1cnc(NC2CCN(S(C)(=O)=O)CC2)nc1N | -1.93% (inactive) | -3.14% (inactive) | -5.01% (inactive) | 6.41% (inactive) | -11.5% (inactive) |
| CN(C)CCCCSC(=N)N | -2.5% (inactive) | -3.4% (inactive) | -2.41% (inactive) | 1.23% (inactive) | 2.12% (inactive) |
| COc1cccc(Nc2c(C(N)=O)cnc3c(C)cc(S(=O)(=O)c4cccc(C(=O)N(C)C)c4)cc23)c1 | 1.19% (inactive) | 3.12% (inactive) | 0.15% (inactive) | 3.01% (inactive) | 0.48% (inactive) |
| CCOC(=O)[C@@H](C)Oc1ccc(Oc2nc3ccc(Cl)cc3o2)cc1 [fenoxaprop-p-ethyl] | 0.1% (inactive) | -0.32% (inactive) | -2.57% (inactive) | 2.13% (inactive) | -0.66% (inactive) |
| CON [methoxyamine] | 0.67% (inactive) | -2.53% (inactive) | -0.44% (inactive) | -3.19% (inactive) | -0.96% (inactive) |
| CC[C@@H]1Cn2c(c3nc(-c4ccccc4)nc-3n(C)c2=O)N1 | -0.6% (inactive) | -0.25% (inactive) | -1.09% (inactive) | 0.66% (inactive) | 1.21% (inactive) |
| NCCCCCC(O)(P(=O)(O)O)P(=O)(O)O [neridronic-acid] | 0.84% (inactive) | -0.27% (inactive) | -2.11% (inactive) | 2.29% (inactive) | 3.47% (inactive) |
| C#CC1(OCC(O)CN2CCN(c3cccc(C(F)(F)F)c3)CC2)CCCCC1 (stereo not given) [terciprazine] | 0.45% (inactive) | -1.84% (inactive) | -0.67% (inactive) | 3.5% (inactive) | -3.3% (inactive) |
| c1ccc2c(c1)CN1CCCC1=N2 [desoxypeganine] | -4.75% (inactive) | -3.18% (inactive) | -1.21% (inactive) | -2.32% (inactive) | -1.54% (inactive) |

| Structure (SMILES) | inhibition of SARS-CoV-2 cytopathic effect (1 nM) | inhibition of SARS-CoV-2 cytopathic effect (8.33 nM) | inhibition of SARS-CoV-2 cytopathic effect (100 nM) | inhibition of SARS-CoV-2 cytopathic effect (833.33 nM) | inhibition of SARS-CoV-2 cytopathic effect (10000 nM) |
| --- | --- | --- | --- | --- | --- |
| N#CC(c1ccc(Cl)cc1)c1c(Cl)cc(-n2ncc(=O)[nH]c2=O)cc1Cl (stereo not given) [diclazuril] | -4.3% (inactive) | -0.75% (inactive) | 0.27% (inactive) | 1.84% (inactive) | 0.73% (inactive) |
| CC(=O)[C@H]1CC[C@H]2[C@@H]3CC[C@H]4C[C@H](O)CC[C@]4(C)[C@H]3CC[C@]12C [allopregnanolone] | 0.625% (inactive) | 0.465% (inactive) | -0.195% (inactive) | 0.8% (inactive) | -0.82% (inactive) |
| COc1ccccc1N1CCN(CCCCNC(=O)c2ccc3ccccc3c2)CC1 | -1.05% (inactive) | 0.24% (inactive) | 1.14% (inactive) | -0.36% (inactive) | -6.44% (inactive) |
| NC(=O)C[S+]([O-])C(c1ccccc1)c1ccccc1 (stereo not given) | -2.5% (inactive) | -3.65% (inactive) | -0.185% (inactive) | -1.01% (inactive) | -3.77% (inactive) |
| CC(C)(O)CS(=O)(=O)Nc1ccc2c(c1)CCN(C(=O)COc1cccnc1)C2 [Nampt-IN-1] | -1.96% (inactive) | -2.55% (inactive) | -5.64% (inactive) | -15.6% (inactive) | -25.6% (inactive) |
| O=C(Nc1ccc(C(=O)O)c(O)c1)c1ccccc1 [benzoylpas] | 0.82% (inactive) | -2.28% (inactive) | 0.45% (inactive) | -0.08% (inactive) | -0.85% (inactive) |
| CCOC(=O)Nc1cc(-c2ccc(C)c(NS(C)(=O)=O)c2)nn2c(C)nnc12 [bromosporine] | -4.03% (inactive) | -0.62% (inactive) | -0.65% (inactive) | -0.48% (inactive) | -19.3% (inactive) |
| C[C@H]1C[C@H]2[C@@H]3CCC4=CC(=O)C=C[C@]4(C)[C@@]3(Cl)[C@@H](O)C[C@]2(C)[C@@]1(O)C(=O)CO [beclomethasone] | -6.12% (inactive) | -1.77% (inactive) | 0.28% (inactive) | -4.99% (inactive) | -2.5% (inactive) |
| CCN(CC)Cc1ccc(C(=O)N(CCc2ccccc2OC)[C@@H]2CCNC2)cc1 | -1.07% (inactive) | -4.2% (inactive) | -1.66% (inactive) | -1.07% (inactive) | -1.55% (inactive) |
| O=C1CCc2ccc(OCCCCN3CCN(c4cccc(Cl)c4Cl)CC3)cc2N1 [aripiprazole] | 5.18% (inactive) | -2.79% (inactive) | 1.15% (inactive) | -1.05% (inactive) | -5.25% (inactive) |
| C=CC(=O)O [acrylate] | 0.49% (inactive) | -3.42% (inactive) | -3.82% (inactive) | 4.25% (inactive) | -1.97% (inactive) |
| C[C@@H](NCCCc1cccc(C(F)(F)F)c1)c1cccc2ccccc12 [cinacalcet] | 1.8% (inactive) | 2.9% (inactive) | 0.77% (inactive) | -2.27% (inactive) | -3.52% (inactive) |
| CC1(C)CC[C@]2(C(=O)O)CC[C@]3(C)C(=CC[C@@H]4[C@@]5(C)CC[C@H](O)C(C)(C)[C@@H]5CC[C@]43C)[C@@H]2C1 [oleanolic-acid] | -0.65% (inactive) | -0.09% (inactive) | 0.47% (inactive) | -0.94% (inactive) | -0.53% (inactive) |
| Cn1c(NC[C@@H](N)Cc2ccccc2)nc(-c2ccncc2)c(-c2ccc3ccccc3c2)c1=O | -0.22% (inactive) | 0.05% (inactive) | -0.08% (inactive) | 2.09% (inactive) | 32.9% (active) |
| CCC(C)n1ncn(-c2ccc(N3CCN(c4ccc(OCC5COC(Cn6cncn6)(c6ccc(Cl)cc6Cl)O5)cc4)CC3)cc2)c1=O (stereo not given) [itraconazole] | 2.52% (inactive) | 7.17% (inactive) | 2.54% (inactive) | -1.78% (inactive) | -7.27% (inactive) |
| N=C(N)NC(=O)c1nc(Cl)c(N)nc1N [amiloride] | 3.13% (inactive) | 3.86% (inactive) | 2.25% (inactive) | 3.19% (inactive) | 3.14% (inactive) |
| C1COC(NC(C2CC2)C2CC2)=N1 [rilmenidine] | 2.93% (inactive) | 3.39% (inactive) | -2.62% (inactive) | -3.95% (inactive) | -6.59% (inactive) |
| Clc1ccc(Nc2nnc(Cc3ccncc3)c3ccccc23)cc1 [vatalanib] | 0.19% (inactive) | -1.32% (inactive) | 0.29% (inactive) | 3.79% (inactive) | 1.06% (inactive) |
| C(=C\c1ccccc1)/CN1CCN(CCOC(c2ccccc2)c2ccccc2)CC1 | -2.82% (inactive) | 0.59% (inactive) | -0.97% (inactive) | 0.92% (inactive) | 4.63% (inactive) |
| CN(C(=O)c1ccc(F)cc1C(F)(F)F)C1CCN(c2nnc(-c3ccnn3C)c3ccccc23)CC1 [taladegib] | 0.16% (inactive) | -6.09% (inactive) | -5.17% (inactive) | -5.9% (inactive) | -5.54% (inactive) |
